The full data set covers some 7,900 targets. This sample favours those with a hit. About 0.6% of all pairs of compound and target were hits.
Columns and labels:
Test in all cases: log2 fold change, soluble protein after heating vs DMSO (PISA); higher = thermal stabilisation; K562 cells, 10 uM, 30 min; active = over 0.2 and 3.5 SD of the protein, either way, in both replicates (recomputed)
[1] = compound: C1=CC=C(C=C1)[C@H](COC2=CC3=C(C=C2)NC(=O)N3)NC(=O)C4=CC=CN(C4=O)CC5=CC(=C(C=C5)F)F
Summary of the method: (§1)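 K562 cells at 2×10^6 cells/mL were given 10 μM compound for 30 min. Aliquots then went through 3 min of heating across 48°C-58°C, were pooled, and were extracted in PBS with 0.5% NP-40 at 4°C, and the supernatant after 21,000xg for 90 min was quantified by TMTpro 16plex LC-MS/MS with channel sums equalised. Thermal stability relative to control samples, from duplicates, is given as log2 fold change.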

[2] = compound: CC1=C(SC2=C1C(=N[C@H](C3=NN=C(N32)C)CC(=O)N)C4=CC=C(C=C4)Cl)C
Summary of the method: as §1

[3] = compound: CC1=C2C(=CC=C1)N=C(N(C2=O)C3=CC=CC=C3C)CN4C=NC5=C(N=CN=C54)N
Summary of the method: as §1

[4] = compound: Cc1sc2c(c1C)C(c1ccc(Cl)cc1)=N[C@@H](CC(=O)OC(C)(C)C)c1nnc(C)n1-2
Summary of the method: as §1

[5] = compound: c1ccc([C@@H]2C[C@H]2NC2CCNCC2)cc1
Summary of the method: as §1

Measured: log2 fold change

MAPK9 (UniProt P45984)
Sequence of UniProt P45984 (P45984 whole entry, looked up): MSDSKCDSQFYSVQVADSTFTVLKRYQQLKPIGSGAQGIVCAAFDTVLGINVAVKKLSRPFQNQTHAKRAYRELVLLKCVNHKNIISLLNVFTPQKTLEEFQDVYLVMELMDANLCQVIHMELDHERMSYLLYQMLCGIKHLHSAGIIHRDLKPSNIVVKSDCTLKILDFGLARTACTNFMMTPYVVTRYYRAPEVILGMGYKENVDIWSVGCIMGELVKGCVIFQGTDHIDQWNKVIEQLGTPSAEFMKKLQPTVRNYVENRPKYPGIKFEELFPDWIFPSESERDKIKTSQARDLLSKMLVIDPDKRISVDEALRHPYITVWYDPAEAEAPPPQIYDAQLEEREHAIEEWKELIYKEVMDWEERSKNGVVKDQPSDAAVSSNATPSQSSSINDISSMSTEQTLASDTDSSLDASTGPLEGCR
inactive: [1] 0.015 | [2] 0.015 | [3] 0.039 | [4] -0.042 | [5] 0.004

MAPK12 (UniProt P53778)
Sequence of UniProt P53778 (P53778 whole entry, looked up): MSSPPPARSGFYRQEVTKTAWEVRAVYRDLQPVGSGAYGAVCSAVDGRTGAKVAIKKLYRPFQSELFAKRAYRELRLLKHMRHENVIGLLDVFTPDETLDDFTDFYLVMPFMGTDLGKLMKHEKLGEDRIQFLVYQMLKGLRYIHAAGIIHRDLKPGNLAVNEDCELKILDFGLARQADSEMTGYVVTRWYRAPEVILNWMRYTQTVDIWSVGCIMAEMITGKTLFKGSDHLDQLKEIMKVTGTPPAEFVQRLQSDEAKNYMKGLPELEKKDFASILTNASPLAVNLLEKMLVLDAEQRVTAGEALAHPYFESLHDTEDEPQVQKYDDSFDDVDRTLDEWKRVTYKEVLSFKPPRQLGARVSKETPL
inactive: [1] -0.022 | [2] 0.017 | [3] 0.026 | [4] 0.008 | [5] -0.002

LUC7L (UniProt Q9NQ29)
Sequence of UniProt Q9NQ29 (Q9NQ29 whole entry, looked up): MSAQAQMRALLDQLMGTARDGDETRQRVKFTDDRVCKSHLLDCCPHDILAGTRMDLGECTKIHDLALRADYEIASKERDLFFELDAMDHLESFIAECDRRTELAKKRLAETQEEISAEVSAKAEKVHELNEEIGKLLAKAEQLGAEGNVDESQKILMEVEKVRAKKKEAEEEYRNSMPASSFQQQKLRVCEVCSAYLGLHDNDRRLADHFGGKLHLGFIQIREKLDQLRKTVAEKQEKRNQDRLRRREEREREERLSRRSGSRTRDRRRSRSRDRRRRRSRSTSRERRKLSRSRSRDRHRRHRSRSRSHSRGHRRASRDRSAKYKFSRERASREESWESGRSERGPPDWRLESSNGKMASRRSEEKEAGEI
inactive: [1] 0.011 | [2] -0.015 | [3] -0.011 | [4] 0 | [5] 0.027

IMMT isoform 4 (UniProt Q16891)
Sequence of UniProt Q16891 (Q16891 whole entry, looked up): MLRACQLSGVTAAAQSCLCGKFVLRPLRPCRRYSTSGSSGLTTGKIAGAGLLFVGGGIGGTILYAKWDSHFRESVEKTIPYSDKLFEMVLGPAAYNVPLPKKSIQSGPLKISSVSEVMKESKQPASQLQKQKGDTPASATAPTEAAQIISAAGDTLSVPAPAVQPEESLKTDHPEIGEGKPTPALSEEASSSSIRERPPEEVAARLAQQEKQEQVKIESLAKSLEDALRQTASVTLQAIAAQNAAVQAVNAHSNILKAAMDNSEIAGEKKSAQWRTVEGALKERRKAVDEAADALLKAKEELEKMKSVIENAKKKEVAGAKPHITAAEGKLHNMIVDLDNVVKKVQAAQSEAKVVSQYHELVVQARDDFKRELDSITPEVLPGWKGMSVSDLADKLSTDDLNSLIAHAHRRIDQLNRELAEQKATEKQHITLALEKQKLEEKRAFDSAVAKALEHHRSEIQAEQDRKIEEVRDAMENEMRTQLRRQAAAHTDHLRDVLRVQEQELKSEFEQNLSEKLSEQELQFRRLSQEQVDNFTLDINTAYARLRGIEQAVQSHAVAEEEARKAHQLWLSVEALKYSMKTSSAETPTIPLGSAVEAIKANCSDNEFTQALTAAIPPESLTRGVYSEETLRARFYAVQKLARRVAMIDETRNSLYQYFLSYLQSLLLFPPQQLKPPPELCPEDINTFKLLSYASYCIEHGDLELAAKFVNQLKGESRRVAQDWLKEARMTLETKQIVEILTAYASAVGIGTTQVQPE
inactive: [1] 0.005 | [2] 0.021 | [3] 0.026 | [4] -0.025 | [5] -0.008

KIF11 (UniProt P52732)
inactive: [1] -0.044 | [2] -0.011 | [3] 0.074 | [4] 0.092 | [5] -0.027

KIF13A (UniProt Q9H1H9)
Sequence of UniProt Q9H1H9 (Q9H1H9 whole entry, looked up): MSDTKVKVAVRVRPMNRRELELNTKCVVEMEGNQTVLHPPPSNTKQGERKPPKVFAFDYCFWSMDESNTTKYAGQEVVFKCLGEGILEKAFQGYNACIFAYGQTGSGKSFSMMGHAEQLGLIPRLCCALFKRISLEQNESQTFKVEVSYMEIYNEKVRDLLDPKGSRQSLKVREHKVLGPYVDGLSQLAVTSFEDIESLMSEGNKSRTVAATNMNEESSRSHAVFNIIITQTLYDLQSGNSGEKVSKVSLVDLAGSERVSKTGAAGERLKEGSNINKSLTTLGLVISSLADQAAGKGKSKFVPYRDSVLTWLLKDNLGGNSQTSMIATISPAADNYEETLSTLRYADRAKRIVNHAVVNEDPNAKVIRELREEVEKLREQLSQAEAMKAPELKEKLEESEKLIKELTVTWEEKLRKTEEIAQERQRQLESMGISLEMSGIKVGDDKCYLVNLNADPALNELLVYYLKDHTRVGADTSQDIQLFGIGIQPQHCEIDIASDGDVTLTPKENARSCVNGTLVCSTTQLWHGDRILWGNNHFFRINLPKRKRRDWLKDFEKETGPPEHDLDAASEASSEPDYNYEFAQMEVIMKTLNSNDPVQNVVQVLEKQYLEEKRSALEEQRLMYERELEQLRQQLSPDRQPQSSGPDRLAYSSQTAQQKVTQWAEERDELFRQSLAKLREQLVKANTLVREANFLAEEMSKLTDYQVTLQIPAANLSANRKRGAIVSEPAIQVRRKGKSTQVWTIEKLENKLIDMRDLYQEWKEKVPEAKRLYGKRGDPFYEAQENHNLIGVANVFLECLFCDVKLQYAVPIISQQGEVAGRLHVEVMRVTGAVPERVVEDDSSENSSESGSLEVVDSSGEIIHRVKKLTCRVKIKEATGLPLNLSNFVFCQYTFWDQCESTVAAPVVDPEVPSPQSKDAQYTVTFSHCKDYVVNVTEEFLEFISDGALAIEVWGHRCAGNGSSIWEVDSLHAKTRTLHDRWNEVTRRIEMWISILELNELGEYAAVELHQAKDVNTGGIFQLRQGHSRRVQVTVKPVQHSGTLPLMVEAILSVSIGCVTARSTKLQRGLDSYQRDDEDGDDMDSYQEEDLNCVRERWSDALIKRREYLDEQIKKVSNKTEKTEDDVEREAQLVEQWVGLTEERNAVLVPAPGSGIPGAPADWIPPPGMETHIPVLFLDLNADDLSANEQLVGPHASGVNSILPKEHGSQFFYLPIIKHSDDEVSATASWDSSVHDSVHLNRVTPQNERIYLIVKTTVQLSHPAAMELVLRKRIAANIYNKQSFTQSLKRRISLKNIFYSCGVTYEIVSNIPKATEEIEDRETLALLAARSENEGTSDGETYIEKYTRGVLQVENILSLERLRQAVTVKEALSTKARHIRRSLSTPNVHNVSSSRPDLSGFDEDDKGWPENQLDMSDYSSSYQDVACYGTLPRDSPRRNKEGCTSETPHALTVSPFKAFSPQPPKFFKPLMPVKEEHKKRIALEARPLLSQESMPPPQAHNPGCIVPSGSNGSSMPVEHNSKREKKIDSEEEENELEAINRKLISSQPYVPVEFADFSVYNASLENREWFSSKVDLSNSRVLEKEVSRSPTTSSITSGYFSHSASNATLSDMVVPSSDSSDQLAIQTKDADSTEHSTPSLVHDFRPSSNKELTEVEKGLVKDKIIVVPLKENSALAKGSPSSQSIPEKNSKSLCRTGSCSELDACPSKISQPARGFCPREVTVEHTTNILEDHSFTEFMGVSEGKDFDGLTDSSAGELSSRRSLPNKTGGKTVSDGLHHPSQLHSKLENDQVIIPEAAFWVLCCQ
inactive: [1] 0.022 | [2] 0.039 | [3] 0.054 | [4] -0.059 | [5] -0.027

IL27RA (UniProt Q6UWB1)
Sequence of UniProt Q6UWB1 (Q6UWB1 whole entry, looked up): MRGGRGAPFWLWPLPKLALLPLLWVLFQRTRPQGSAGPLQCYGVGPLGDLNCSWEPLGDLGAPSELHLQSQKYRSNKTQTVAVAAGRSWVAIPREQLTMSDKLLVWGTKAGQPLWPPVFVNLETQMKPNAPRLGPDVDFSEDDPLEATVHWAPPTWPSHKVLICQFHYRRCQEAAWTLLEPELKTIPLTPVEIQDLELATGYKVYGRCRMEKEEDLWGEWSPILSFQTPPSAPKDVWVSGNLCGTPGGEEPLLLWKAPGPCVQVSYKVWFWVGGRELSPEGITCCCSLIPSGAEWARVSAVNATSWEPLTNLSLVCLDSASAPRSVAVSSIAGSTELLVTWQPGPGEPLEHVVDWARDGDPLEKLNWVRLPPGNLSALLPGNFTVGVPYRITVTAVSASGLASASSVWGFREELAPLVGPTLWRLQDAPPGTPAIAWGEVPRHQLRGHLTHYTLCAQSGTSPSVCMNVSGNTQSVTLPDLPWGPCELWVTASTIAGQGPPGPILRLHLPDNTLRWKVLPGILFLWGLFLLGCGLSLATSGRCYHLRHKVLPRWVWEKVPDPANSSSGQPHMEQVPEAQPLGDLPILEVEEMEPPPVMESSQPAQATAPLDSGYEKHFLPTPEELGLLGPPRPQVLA
inactive: [1] 0.021 | [2] 0.144 | [3] 0.002 | [4] 0.097 | [5] 0.096

MAP2K7 isoform 4 (UniProt O14733)
Sequence of UniProt O14733 (O14733 whole entry, looked up): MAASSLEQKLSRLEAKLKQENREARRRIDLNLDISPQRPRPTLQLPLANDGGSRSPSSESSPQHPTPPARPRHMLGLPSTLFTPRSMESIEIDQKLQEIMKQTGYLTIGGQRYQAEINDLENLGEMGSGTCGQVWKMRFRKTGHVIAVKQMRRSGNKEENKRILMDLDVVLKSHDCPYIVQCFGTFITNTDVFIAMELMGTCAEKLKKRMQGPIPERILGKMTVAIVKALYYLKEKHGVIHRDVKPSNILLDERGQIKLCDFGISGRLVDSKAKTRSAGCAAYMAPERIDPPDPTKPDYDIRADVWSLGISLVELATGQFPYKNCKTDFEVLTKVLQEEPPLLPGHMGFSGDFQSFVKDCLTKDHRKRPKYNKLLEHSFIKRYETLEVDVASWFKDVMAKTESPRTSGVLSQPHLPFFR
inactive: [1] -0.009 | [2] 0.029 | [3] 0.065 | [4] 0.013 | [5] 0.044

MARCKSL1 (UniProt P49006)
Sequence of UniProt P49006 (P49006 whole entry, looked up): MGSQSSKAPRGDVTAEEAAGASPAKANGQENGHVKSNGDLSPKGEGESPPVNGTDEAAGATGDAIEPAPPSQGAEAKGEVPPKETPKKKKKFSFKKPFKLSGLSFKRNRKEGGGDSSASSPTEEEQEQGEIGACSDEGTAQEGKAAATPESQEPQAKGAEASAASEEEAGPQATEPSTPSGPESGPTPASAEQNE
inactive: [1] -0.052 | [2] 0.029 | [3] -0.032 | [4] -0.008 | [5] 0.011

From the supplement of paper PMC10849652
